Compound activity from PubChem BioAssay.
A selection: hits, their analogues and other compounds. The true share with any hit is near 1.1%.
Giardia FBPA inh – Giardia lamblia aldolase inhibition; Potency, µM (series often up to 59.6 µM), for inactives: at the highest dose activity, negative = inhibition, hits mostly inhibitors; purified Giardia FBPA; 290,000 compounds, 0.71% hits; A8B2U2; AID 2451; note: % is set by controls: 0 for no effect and ±100 for the full control effect; nearly all actives have a fitted effect of over 55% in size
Target sequence (A8B2U2 whole entry, looked up): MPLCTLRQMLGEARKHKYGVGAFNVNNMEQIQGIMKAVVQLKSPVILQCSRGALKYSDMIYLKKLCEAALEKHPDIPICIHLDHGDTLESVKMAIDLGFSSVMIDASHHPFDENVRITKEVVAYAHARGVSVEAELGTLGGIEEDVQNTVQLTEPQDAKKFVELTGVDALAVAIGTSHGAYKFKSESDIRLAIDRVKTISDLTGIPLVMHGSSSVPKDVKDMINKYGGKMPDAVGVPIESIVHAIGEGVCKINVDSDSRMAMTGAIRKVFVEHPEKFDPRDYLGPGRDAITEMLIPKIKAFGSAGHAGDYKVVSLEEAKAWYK
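Giardia FBPA (40 nM reagent) was preincubated 10 min at RT with compound (up to 57.5 uM final), then substrate plus GAPDH/TPI/NAD/arsenate coupling system with diaphorase/resazurin was added; resorufin fluorescence (525/598 nm) was read after 20 min.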
SARS PLpro yeast – inhibitors of SARS-CoV papain-like protease in yeast; Potency, µM (doses to about 32.9 µM), without a hit: top-dose activity, positive = growth rescue, hits mostly activators; 330,000 compounds, 0.19% hits; S. cerevisiae expressing SARS-CoV PLpro, growth rescue; calls by dose curve; note: 0% is about no effect; nearly all actives have a fitted effect of over 55% in size
AmpC detergent – inhibitors of E. coli AmpC beta-lactamase with detergent | P00811 | AmpC hydrolysis of nitrocefin, absorbance 480 nm, 0.01% Triton | Potency, µM (doses to about 114 µM), inactives show at the top dose activity change, negative = inhibition, actives largely listed as inhibitors | 370,000 compounds, 0.041% hits;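 note: 0% = no-compound wells and -100% = no-enzyme wells; nearly all actives have a fitted effect of over 25% in size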
Target sequence (P00811 whole entry, looked up): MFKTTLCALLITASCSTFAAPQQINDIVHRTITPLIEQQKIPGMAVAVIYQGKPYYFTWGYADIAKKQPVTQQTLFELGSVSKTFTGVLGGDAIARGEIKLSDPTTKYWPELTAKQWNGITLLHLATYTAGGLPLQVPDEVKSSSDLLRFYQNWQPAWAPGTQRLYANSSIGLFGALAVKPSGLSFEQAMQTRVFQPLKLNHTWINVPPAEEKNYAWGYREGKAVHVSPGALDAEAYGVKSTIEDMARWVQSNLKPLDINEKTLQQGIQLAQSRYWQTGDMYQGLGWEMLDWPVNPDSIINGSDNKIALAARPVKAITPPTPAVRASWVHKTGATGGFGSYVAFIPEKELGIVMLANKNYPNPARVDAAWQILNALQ
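AmpC (5.3 nM in the dispensed reagent) in 20 mM phosphate pH 7.0 with 0.01% (detergent screen) or 0.0001% Triton X-100 was preincubated with compounds for 15 min at room temperature. Nitrocefin was then added from an 800 uM solution, and hydrolysis was followed at 480 nm.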
AmpC inh no detg – AmpC beta-lactamase inhibition without detergent; P00811; AmpC nitrocefin hydrolysis, absorbance 480 nm, 0.0001% Triton; Potency, µM (series often up to 57.1 µM), for inactives: at the highest dose activity change, negative = inhibition, usual class: inhibitors; 330,000 compounds, 0.52% hits; AID 485341;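 note: plate controls were no compound for no effect and no enzyme for full effect; nearly all actives have a fitted effect of over 20% in size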
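AmpC (5.3 nM in the dispensed reagent) in 20 mM phosphate pH 7.0 with 0.01% (detergent screen) or 0.0001% Triton X-100 was preincubated with compounds for 15 min at room temperature. Nitrocefin was then added from an 800 uM solution, and hydrolysis was followed at 480 nm.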
An asterisk follows results filed as active; u = inconclusive; x = no result shown. Unless noted, calls come from the whole dose curve; as a rule, active = well fitted curve in the direction sought with a large enough effect; inconclusive = small, poorly fitted or top-dose-only effect, or another doubt; inactive = no such curve, though single readings can be large; an effect the other way counts as inactive or inconclusive. Potency is the fitted concentration of half-maximal effect.

SMILES | Giardia FBPA inh | SARS PLpro yeast | AmpC detergent | AmpC inh no detg
Cc1cccc(C2CC(c3ccc(Cl)cc3)Nc3nc(N)nn32)c1 (configuration not stated) | 4% | -1% | u | 3.5µM*
Cc1ccc(C2CC(c3cccc(Cl)c3)n3nc(N)nc3N2)cc1 (configuration not stated) | 1% | 0% | u | 6.3µM*
CCOC(=O)C1CCCN(CC(=O)Nc2c(F)c(F)c(F)c(F)c2F)C1 (configuration not stated) | 4% | u | -10% | 27%
O=c1oc2ccccc2c(Nc2ccccc2O)c1[N+](=O)[O-] | 0% | -4% | 6% | -24%
C=Cc1c(C)/c2[n-]/c1=C\c1[n-]c(c(CC)c1C)/C=c1\[n-]c3c(c1C)C(=O)C(C(=O)[O-])C=3c1[n-]c(c(C)c1CCC(=O)[O-])\C=2.[Cu].[Na+].[Na+] (configuration not stated) | 14µM* | x | x | x
CN(CC(=O)Nc1ccc(Cl)c(C(F)(F)F)c1)C(=O)c1cn2ccccc2n1 | x | -20% | -6% | 35µM*
CC1CC=CC2C1C(=O)N(Cc1ccccc1)C2c1ccc(Br)cc1F (configuration not stated) | 4% | x | x | x
COc1cc(OC)cc(C(=O)Nc2cc(-c3nc4cccnc4s3)ccc2C)c1 | x | x | 3% | x
C=CC(=O)c1ccc(CCCCCC)cc1 | 13% | x | x | x
Cc1nnc(N/N=C/c2ccco2)n1N | 20µM* | -1% | -8% | -8%
O=[N+]([O-])c1ccc(N2CCNCC2)cc1NCc1ccco1 | 3% | 17% | -11% | 18µM*
C[C@@]1(C(=O)O)NCCc2cc(O)c(O)cc21 | 13µM* | x | x | x
COc1cc(C2c3cc4c(cc3C(OC3OC5COC(C)O[C@@H]5C(O)C3O)C3COC(=O)C23)OCO4)cc(OC)c1O (some centres not stated) | 2% | x | x | x
CCc1ccc(NCc2cc3cc4c(cc3n(CC(=O)Nc3ccc(Cl)cc3)c2=O)OCO4)cc1 | x | x | 14% | x
CCC(COC(C)=O)Nc1nc2c([nH]1)c(=O)n(C)c(=O)n2C (configuration not stated) | 0% | 0% | -5% | -13%
N#Cc1c(-c2ccco2)c2c([nH]c1=S)CCCC2 | u | 1% | -1% | -42%
Cc1ccccc1C1C(C#N)=C(N)N(N(C)C)C2=C1C(=O)CC(C)(C)C2 (configuration not stated) | -16% | 1% | -15% | 2%
Oc1ccc(C(=S)N2CCCC2)cc1 | -15% | -1% | 0% | -10%
O=C(Nc1ncc([N+](=O)[O-])s1)c1cccs1 | 0% | -36% | -12% | -15%
CCOC(=O)N1CCN(c2cc(NCCC(=O)O)c3c4c(onc24)-c2ccccc2C3=O)CC1 | 5.6µM* | -4% | 1% | 222%
O=C(O)c1ccc(N/N=C/c2ccncc2)cc1 | 4µM* | -2% | u | -2%
C[CH2][Hg][S]c1ccccc1C(=O)O | 13µM* | x | x | x
Cc1c(OCC(F)(F)F)ccnc1CS(=O)c1nc2ccccc2[nH]1 (configuration not stated) | -15% | 0% | u | -15%
S=C(Nc1ccc2c(c1)OCO2)Nc1ccc2c(c1)OCO2 | -27% | -30% | u | -4%
COc1cccc(-n2c(/C=C/c3ccc(O)c(O)c3)nc3ccccc3c2=O)c1 | -27% | 0% | -2% | 18µM*
SMILES | Giardia FBPA inh | SARS PLpro yeast | AmpC detergent | AmpC inh no detg
CCN1/C(=N\N)c2cccc3cccc1c23 | 10µM* | -2% | -2% | -16%
Cn1c(=O)cc(OCC(=O)N2CCN(C3CCCCC3)CC2)c2ccccc21 | -14% | -5% | u | 0.89µM*
COc1cccc(CNC(=O)c2ccc(NC(=O)N3CC(C)Sc4ccccc43)cc2)c1 (configuration not stated) | x | x | 10% | x
O=C(NNC(=O)c1cc2ccccc2cc1O)Nc1ccccc1F | 5% | 1% | -3% | 18µM*
O=c1oc2ccccc2c(Nc2cc3ccccc3cc2O)c1[N+](=O)[O-] | 6.3µM* | -2% | 4% | -30%
CN(C)N1C(N)=C(C#N)C(c2cccs2)C2=C1CC(C)(C)CC2=O (configuration not stated) | 18µM* | -4% | 0% | 0%
CN(C)[C@@H]1C(=O)C(C(N)=O)=C(O)[C@@]2(O)C(=O)C3=C(O)c4c(O)cccc4[C@@](C)(O)[C@H]3[C@H](O)[C@@H]12 | 4.5µM* | 13% | u | -23%
Cc1ccc(C(=O)c2ccc(C)cc2)cc1 | 1% | -5% | -5% | -15%
CC(C)c1ccc2[nH]c(O)c(N=NC(=O)c3cccc(S(=O)(=O)N4CCCCC4)c3)c2c1 | -5% | -15% | -3% | 6.3µM*
CCN(CC)c1ccc(C(=C2C=CC(=[N+](CC)CC)C=C2)c2ccccc2)cc1 | 18µM* | x | x | x
COC1=CC(=O)C=C(OC)C1=O | 7.1µM* | x | x | x
COc1ccc(NC(=S)NC(=O)/C=C/c2ccco2)cc1 | 7% | 4% | 8% | 16µM*
O=C(CCNC(=O)c1ccc([N+](=O)[O-])cc1)NNC(=O)c1ccncc1 | x | 6.3µM* | 0% | -11%
COc1ccc(C2=NN(C(=S)Nc3ccccc3)C(c3ccccc3)C2)cc1 (configuration not stated) | -6% | 20% | -5% | 25µM*
CCN1CCCC1CNC(=O)CN1C(=O)COc2ccc(C)cc21 (configuration not stated) | -6% | 10% | 7% | 25µM*
CC(C)(C)c1csc(N/N=C/c2ccc(O)cc2)n1 | -22% | 7% | 0% | 10µM*
O=C(C1CCCN(Cc2ccccc2F)C1)N1CCCC1 (configuration not stated) | -20% | 0% | 0% | -24%
COc1ccc(S(=O)(=O)NCCc2sc3nc(-c4ccc(C)cc4)nn3c2C)cc1C | x | x | 2% | x
S=C(S)N1CCCC1 | 13µM* | x | u | -16%
Cc1cc(C(F)F)nn1CC(=O)NC1C(=O)N2C(C(=O)O)=C(CSc3nnnn3C)CSC12 (configuration not stated) | u | 3% | 5% | -23%
Cc1ccc(S(=O)(=O)N(C)C)cc1NC(=S)N(CCC#N)Cc1cccnc1 | 0% | -4% | -2% | -4%
COC(=O)/C=c1/sc2nc3ccccc3n2c1=O | -1% | 1% | 45µM* | -34%
COc1ccc(OC)c(C2c3c(oc4ccc(C)cc4c3=O)C(=O)N2CCCN(C)C)c1 (configuration not stated) | x | x | 2% | x
Cc1cc(C(=O)N(C)CC(=O)Nc2ccc(Cl)c(C(F)(F)F)c2)no1 | x | 3% | u | -22%
O=C(/C=C\c1ccco1)Nc1nc(-c2ccc3ccccc3c2)cs1 | -9% | -2% | -1% | -40%
